# Experimental data taken from PubChem BioAssay AID841 (Emory University Molecular Libraries Screening Center, 2007).
# Screen size: about 140,000 compounds; about 2,100 (1.5%) were called active. The list comes from a sample in which actives are over-represented; it also holds similar structures and randomly drawn compounds. Unmarked numbers belong to inactive results. No stated cut-off is given here; in the data, active means protection mostly above about 24% (no sharp cut-off); inactive means mostly below about 26%.
# Experiment: blockers of measles virus-induced cell death – single point, MLSMR library, absorbance, measles RdRp inhibitor project, primary screen (AID 841)
# Conditions: Measles virus-infected cells, CPE protection, at 4 µM, active compounds read high
row,Structure (SMILES),protection (pct of control)
1,COC(=O)[C@H]1Cc2cnoc2C[C@]1(C)C(=O)O,8.42%
2,COc1ccc(Br)cc1CN(C)CC(=O)Nc1cc([N+](=O)[O-])ccc1OC,4.74%
3,CCOc1ccc2nc(C(=O)N3CCCC(C)C3)sc2c1 (configuration not stated),14.9%
4,Cc1cccc(CSc2nnc(Cn3c(=O)sc4ccccc43)n2C)c1,11.3%
5,O=C(COc1ccc(/C=N/NC(=O)c2ccc(O)cc2)cc1)Nc1ccc([N+](=O)[O-])cc1,40.1% (active)
6,CC(=O)NNC1=Nc2ccccc2N(C)C(C)C1 (configuration not stated),14.9%
7,CCOC(=O)Cc1csc(SCC(=O)NC(C)C23CC4CC(CC(C4)C2)C3)n1 (configuration not stated),4.07%
8,CCCCCCCCCOC1OC(CO)C(O)C(O)C1NC(C)=O (configuration not stated),19.9%
9,CCC(C)NCCOCCOc1ccc(Br)cc1C (configuration not stated),5.1%
10,COc1ccc(C(=O)ON=C2c3ccccc3-c3ccccc32)cc1OC,9.81%
11,COc1ccc(C(F)(F)F)cc1N/C=C\c1nnnn1-c1ccc(C)cc1,30.4% (active)
12,C=CCn1c(-c2ccc3[nH]c(C)c(C)c3c2)n[nH]c1=S,41.1% (active)
13,Cc1noc(C)c1COC(=O)Cn1c(C)nc2ccccc21,7.94%
14,Cc1ccc(S(=O)(=O)N(C)C)cc1NC(=O)COC(=O)c1c(C)noc1C,9.42%
15,Cc1cc(C(=O)CSc2nc(N)cc(=O)[nH]2)c(C)n1-c1cccc(F)c1,24.8%
16,CC1(C)CC(=O)C2=C(C1)Nc1cc(C(=O)c3ccccc3)ccc1NC2c1ccccn1 (configuration not stated),2.11%
17,COc1cc(/C=C/C(=O)N2c3ccccc3Sc3ccc(C(F)(F)F)cc32)cc(OC)c1OC,2.04%
18,CN(C)CCOC(=O)C(c1ccccc1)C1(O)CCCC1 (configuration not stated),2.07%
19,COc1cc(C2CC(=O)c3cnc(NC(C)=O)nc3C2)cc(OC)c1OC (configuration not stated),62.5% (active)
20,NC1=NC(=O)C(Cc2cccc(Cl)c2Cl)S1 (configuration not stated),22.3%
21,CCCCN1C(=O)CCC(C(=O)O)C1c1ccc(OC)cc1 (configuration not stated),18.6%
22,CCCCCCCCC(=O)NCCOc1ccccc1,6.49%
23,CN1CCN(S(=O)(=O)c2ccc(NC(=O)C3CCCO3)cc2)CC1 (configuration not stated),28.4% (active)
24,C=CCN(c1ccc(C(=O)Nc2cc(C)cc(C)c2)cc1)S(C)(=O)=O,12.6%
25,CC(=C1C(=O)c2ccccc2C1=O)N1CCN(c2ccccn2)CC1,4%
26,C=CCn1c2ccccc2c2nnc(SCc3[nH]c(=O)[nH]c3C(=O)CCCCC(=O)OCC)nc21,14.8%

row,Structure (SMILES),protection (pct of control)
1,CCCC(=O)N1c2ccc(-c3csc(N)n3)cc2CC1C (configuration not stated),79.2% (active)
2,CCc1c(C)sc(NC(=O)/C=C/c2ccc3c(c2)OCO3)c1C(=O)OC,3.56%
3,CCC(C)NC(=O)c1ccc(N2CCC3(CC2)OCCO3)c([N+](=O)[O-])c1 (configuration not stated),13.6%
4,CN1CCN(S(=O)(=O)c2ccc(NC(=O)c3ccco3)cc2)CC1,12.2%
5,COCCCNC(=S)NC(=O)c1ccc([N+](=O)[O-])cc1,65.1% (active)
6,Cc1nc(Cl)c2oc3ccccc3c2n1,18.2%
7,Cc1ccc(-c2cc(C(=O)N/N=C/C=C/c3ccccc3)n[nH]2)o1,25.7%
8,Cc1ccc(N/C=C/C(=O)c2ccccc2)cc1C,11.4%
9,CCn1c(O)c(N=NC(=O)c2cccc(S(=O)(=O)N3CCCCC3)c2)c2ccccc21,28.2%
10,CCOc1ccc(N2C(=O)/C(=C/c3ccc(C)o3)N(C)C2=S)cc1,19.4%
11,COc1cc(C)c(C(C)C)cc1S(=O)(=O)n1ccnc1,24.3%
12,O=C(NC(=S)N1CCN(Cc2ccccc2)CC1)c1ccccc1,18%
13,O=C1CC(c2cccc(F)c2)C2=C(CCCC2=O)N1 (configuration not stated),11.2%
14,Cc1cc(=O)oc2ccc(OCC(=O)O)cc12,16.4%
15,O=C(OCC(O)C(O)COC(=O)c1ccccc1)c1ccccc1 (configuration not stated),37.5% (active)
16,NC(=O)Cc1ccc2sc(-c3ccccc3)nc2c1,30.1%
17,O=C(Nc1cccc(S(=O)(=O)N2CCCCC2)c1)c1ccc2c(c1)OCO2,8.22%
18,O=[N+]([O-])c1ccc(NCCCO)c(C(F)(F)F)c1,10.7%
19,C=CCSc1nnc(Cn2c(=O)sc3ccccc32)n1C,12.3%
20,NC(=O)CCC(NS(=O)(=O)c1ccc(Cl)cc1)C(=O)NCc1ccccc1Cl (configuration not stated),5.12%
21,C=CCNC(=O)CSc1nc2sc(C)c(C)c2c(=O)[nH]1,1.51%
22,Cc1ccc(S(=O)(=O)N(NC2=NS(=O)(=O)c3ccccc32)C(=O)c2ccccc2)cc1,7.51%
23,COc1ccc(-n2c(C)nc3c(cnn3-c3ccccc3)c2=O)cc1,1.2%
24,COc1ccc(CCNC(=O)C2CCN(c3nn4c(=O)cc(C)nc4s3)CC2)cc1OC,0.06%
25,CCCCN=C(N)/C(C(=O)OCC)=C(\O)c1ccc(OC)cc1,6.3%
26,CN(C)/N=C/c1cc(Cl)cc([N+](=O)[O-])c1O,21.7%
